Measurements published in the antibiotic and cytotoxicity screens of Wong et al. (2023).
Screen size: about 39,000 compounds; about 3,300 (8.5%) were called active. This is one part of a sample in which actives are shown more often than they occur.

Tested on: HepG2
Experiment: cytotoxicity call (relative viability < 0.9)
Details: 10 µM

| SMILES | cytotoxicity call |
| --- | --- |
| C[C@@H]1CN([C@H](C)CO)C(=O)c2cc(NS(=O)(=O)c3cn(C)cn3)ccc2O[C@@H](C)CCCCO[C@H]1CN(C)S(=O)(=O)c1cn(C)cn1 | inactive |
| C[C@@H]1CN([C@H](C)CO)C(=O)c2cc(NC(=O)NC3CCCCC3)ccc2O[C@@H](C)CCCCO[C@H]1CN(C)Cc1ccccc1 | inactive |
| CN(C)CC(=O)N[C@@H]1CC[C@@H](CC(=O)O)O[C@H]1CO | inactive |
| C[C@@H]1CN([C@@H](C)CO)C(=O)CCCn2nncc2CO[C@@H]1CN(C)C(=O)Nc1ccc(N2CCCCC2)cc1 | inactive |
| C[C@H](CO)N1C[C@H](C)[C@@H](CN(C)S(=O)(=O)c2ccccc2F)Oc2ncc(Br)cc2C1=O | inactive |
| NCC[C@@H]1CC[C@H](NC(=O)C2CC2)[C@@H](CO)O1 | inactive |
| COC(=O)C[C@H]1CC[C@@H]2[C@H](COC[C@@H](O)CN2S(=O)(=O)c2ccccc2C)O1 | inactive |
| NNC(=O)CCCCCC(=O)NO | inactive |
| O=C(C[C@H]1CC[C@H]2[C@@H](COC[C@H](O)CN2S(=O)(=O)c2ccc(F)cc2)O1)N[C@H]1CCN(Cc2ccccc2)C1 | inactive |
| CC(=O)N(O)CCCCCNC(=O)CCC(=O)N(O)CCCCCNC(=O)CCC(=O)N(O)CCCCCN | active |
| CCCNC(=O)N[C@@H]1C=C[C@H](CC(=O)N2CCN(C)CC2)O[C@@H]1CO | inactive |
| Cc1cncc2cccc(S(=O)(=O)N[C@H]3CN[C@H](COC(=O)NCCOCCOCCN)C3)c12 | inactive |
| C[C@@H]1CN([C@@H](C)CO)C(=O)c2cc(NC(=O)Nc3ccc(C(F)(F)F)cc3)ccc2O[C@H]1CN(C)Cc1ccc(-c2ccccc2)cc1 | active |
| COc1ccc(NC(=O)N(C)C[C@@H]2OCCCC[C@H](C)Oc3ccc(NS(=O)(=O)c4ccccc4)cc3C(=O)N([C@@H](C)CO)C[C@@H]2C)cc1 | inactive |
| Cc1ccc(S(=O)(=O)N(C)C[C@@H]2OCCCC[C@H](C)Oc3ccc(NS(=O)(=O)c4ccc(Cl)cc4)cc3C(=O)N([C@@H](C)CO)C[C@@H]2C)cc1 | active |
| C[C@H](CO)N1C[C@H](C)[C@H](CN(C)S(=O)(=O)c2ccc(F)cc2)Oc2ccc(NS(=O)(=O)c3ccc(F)cc3)cc2CC1=O | inactive |
| COc1ccc(CN(C)C[C@H]2OCCCC[C@H](C)Oc3ccc(NC(=O)Nc4ccc(F)cc4)cc3C(=O)N([C@H](C)CO)C[C@@H]2C)cc1 | inactive |
| O=C(N[C@@H](c1ccccc1)c1ccc2ccccc2n1)C1CCN(Cc2ccc(Oc3ccccc3)cc2)CC1 | inactive |
| C[C@@H]1CC[C@@]2(OC1)O[C@H]1C[C@H]3[C@H]4C[C@@H](O)[C@H]5C[C@@H](O[C@@H]6O[C@H](CO)[C@H](O[C@@H]7O[C@H](CO)[C@@H](O)[C@H](O[C@@H]8OC[C@@H](O)[C@H](O)[C@H]8O)[C@H]7O[C@@H]7O[C@H](CO)[C@@H](O)[C@H](O)[C@H]7O)[C@H](O)[C@H]6O)[C@H](O)C[C@]5(C)[C@@H]4CC[C@]3(C)[C@H]1[C@@H]2C | active |
| COc1ccc(S(=O)(=O)Nc2ccc3c(c2)C(=O)N([C@H](C)CO)C[C@@H](C)[C@H](CN(C)C(=O)C2CCCCC2)OCCCC[C@H](C)O3)cc1 | inactive |
| C[C@H]1CN([C@@H](C)CO)C(=O)c2cccc(NC(=O)CCCCCC(=O)Nc3ccccc3N)c2O[C@H]1CN(C)CC1CCCCC1 | inactive |
| CN(C)CCCNC(=O)C[C@H]1CC[C@H]2[C@@H](COC[C@H](O)CN2S(=O)(=O)c2ccc(F)cc2)O1 | inactive |
| C[C@@H]1CCCCO[C@H](CN(C)C)[C@@H](C)CN([C@H](C)CO)C(=O)c2cc(NC(=O)CCCN(C)C)ccc2O1 | inactive |
| O=S1(=O)C[C@H](NC[C@H]2C[C@@H]3C=C[C@H]2C3)[C@@H](O)C1 | inactive |
| C[C@@H]1CN([C@@H](C)CO)C(=O)c2cc(NC(=O)C3CCCCC3)ccc2O[C@@H]1CN(C)Cc1ccc(-c2ccccc2)cc1 | active |

| SMILES | cytotoxicity call |
| --- | --- |
| COc1ccc(C(=O)O)cc1 | inactive |
| CCOC(=O)[C@@H](N)Cc1ccc(O)c(O)c1 | inactive |
| COCC#Cc1ccc([C@H]2[C@@H](CO)N3C(=O)CN(C(=O)C4CCOCC4)C[C@H]23)cc1 | inactive |
| COCCNC(=O)C[C@H]1CC[C@@H]2[C@H](COC[C@H](O)CN2S(=O)(=O)c2ccccc2C)O1 | inactive |
| COc1ccc2c3c([nH]c2c1)[C@@H](CO)N(Cc1ccc(cc1)Cl)C[C@]13CCN(CCc2ccccc2)CC1 | active |
| CC1C(=O)CCC2C1(C)CCC1C2(C)CCC2(C)C3CC(C)(C)CCC3(C)CCC12C (stereo unspecified) | inactive |
| C[C@@H]1CN([C@@H](C)CO)C(=O)c2cc(NC(=O)c3ccncc3)ccc2O[C@@H]1CN(C)S(=O)(=O)c1cccs1 | inactive |
| C[C@@H]1CN([C@@H](C)CO)C(=O)Cc2cc(NC(=O)Nc3cccc4ccccc34)ccc2O[C@@H]1CN(C)S(=O)(=O)c1cccs1 | active |
| C=CCOC(=O)[C@@H]1[C@H]2C(=O)O[C@H](c3ccccc3)[C@H](c3ccccc3)N2[C@H](c2ccc(OCCOC(=O)[C@H]3C[C@H]4C(=O)N[C@@H](CC(C)C)C(=O)N4[C@H]3c3cccc(OCCO)c3)cc2)[C@@]12C(=O)Nc1ccccc12 | inactive |
| CCS(=O)(=O)NCC[C@H]1CC[C@H](NC(=O)C2CC2)[C@H](CO)O1 | inactive |
| C[C@H]1O[C@@H](O[C@H]2[C@@H](O)C[C@H](O[C@H]3[C@@H](O)C[C@H](O[C@H]4CC[C@@]5(C)[C@H](CC[C@@H]6[C@@H]5C[C@@H](O)[C@]5(C)[C@@H](C7=CC(=O)OC7)CC[C@]65O)C4)O[C@@H]3C)O[C@@H]2C)C[C@H](O)[C@@H]1O | active |
| O=C(NC1=C(c2ccc(OC(F)(F)F)cc2)C(=O)c2ccccc2C1=O)c1ccc(Br)cc1 | inactive |
| COc1ccc(S(=O)(=O)N(C)C[C@@H]2Oc3c(NS(=O)(=O)c4ccccc4)cccc3C(=O)N([C@H](C)CO)C[C@@H]2C)cc1 | inactive |
| Cc1ccc(S(=O)(=O)N(C)C[C@H]2Oc3ccc(NC(=O)Nc4ccc(C(F)(F)F)cc4)cc3CC(=O)N([C@@H](C)CO)C[C@H]2C)cc1 | active |
| C[C@@H]1CN([C@H](C)CO)S(=O)(=O)c2ccc(C#Cc3ccncc3)cc2O[C@H]1CN(C)C(=O)Nc1ccc2c(c1)OCO2 | inactive |
| C=CC[C@@H](CC(=O)N[C@H](CO)Cc1ccccc1)C(=O)NCCOC(=O)[C@@H](CC=C)CC(=O)OC(C)(C)C | inactive |
| CC(C)NC(=O)Nc1ccc2c(c1)C(=O)N([C@@H](C)CO)C[C@@H](C)[C@@H](CN(C)Cc1ccccc1)OCCCC[C@@H](C)O2 | inactive |
| N=C(N=C(N)N)N1CCOCC1 | inactive |
| COc1ccc(NC(=O)N(C)C[C@@H]2OCCCC[C@@H](C)Oc3ccc(NC(=O)Nc4c(C)noc4C)cc3C(=O)N([C@@H](C)CO)C[C@H]2C)cc1 | inactive |
| C[C@H](CO)N1C[C@H](C)[C@H](CN(C)C(=O)Nc2cccc3ccccc23)Oc2ccc(NC(=O)Cn3cnnn3)cc2C1=O | inactive |
| Cc1noc(C)c1S(=O)(=O)Nc1ccc2c(c1)C(=O)N([C@@H](C)CO)C[C@H](C)[C@@H](CN(C)CC1CCCCC1)OCCCC[C@@H](C)O2 | inactive |
| O=C(O)CCC(=O)NCc1cccnc1 | inactive |
| CON=C1CC2(CC3CC(CC=C(C)CC(C)C=CC=C4COC5C(O)C(C)=CC(C(=O)O3)C45O)O2)OC(C(C)=CC(C)C)C1C (stereo unspecified) | active |
| Cc1noc(C)c1NC(=O)Nc1ccc2c(c1)C(=O)N([C@H](C)CO)C[C@H](C)[C@H](CN(C)Cc1ccccc1)OCCCC[C@H](C)O2 | inactive |
